Screening data from PubChem BioAssay.
IL-1B inflam inh = blocks inflammasome-driven IL-1 beta release. THP-1 LPS/ATP IL-1B secretion, AlphaLISA, 16 h; hits give low values. activity change, % at 57.5 µM. 360,000 compounds, 4.7% hits; in the data active means activity change below about -50%; inconclusive means mostly about -30% to -49%
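THP-1 cells pretreated 1 hr with compounds (up to 57.5 uM final), then stimulated with LPS (250 ng/mL final) plus ATP (1.25 mM final); secreted IL-1B measured by AlphaLISA after 16 hr, decreased signal indicating inhibition.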
DT40 TDP1 CPT = growth inhibition of DT40 Tdp1-/-;hTDP1 cells with camptothecin (screen for TDP1 inhibitors); AID 686979; chicken DT40 Tdp1-/-;hTDP1 cells + 20 nM CPT, ATP luminescence, 48 h; 420,000 compounds, 12% hits; Potency, µM (titrated, usually from 46.2 µM), for the others: at the highest dose activity change, negative = growth inhibition, actives largely listed as inhibitors; further: potency means the concentration at half of the fitted maximal effect; nearly all actives have a fitted effect of over 55% in size
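Chicken DT40 Tdp1-/- cells stably complemented with human TDP1 were seeded at 400 cells/well in medium containing 20 nM camptothecin, exposed to pin-transferred compounds, and grown at 37 °C for at least 48 hr. Viability was read as ATP luminescence.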
ALOX12 inh = inhibitors of human 12S-lipoxygenase ALOX12 | P18054 | purified 12hLO, xylenol orange hydroperoxide absorbance | 580,000 compounds, 1.1% hits | Potency, µM (top dose mostly 108 µM), inactives show at the top dose activity change, negative = inhibition, most hits filed as inhibitors; further: potency means the concentration at half of the fitted maximal effect
Target sequence (P18054 whole entry, looked up): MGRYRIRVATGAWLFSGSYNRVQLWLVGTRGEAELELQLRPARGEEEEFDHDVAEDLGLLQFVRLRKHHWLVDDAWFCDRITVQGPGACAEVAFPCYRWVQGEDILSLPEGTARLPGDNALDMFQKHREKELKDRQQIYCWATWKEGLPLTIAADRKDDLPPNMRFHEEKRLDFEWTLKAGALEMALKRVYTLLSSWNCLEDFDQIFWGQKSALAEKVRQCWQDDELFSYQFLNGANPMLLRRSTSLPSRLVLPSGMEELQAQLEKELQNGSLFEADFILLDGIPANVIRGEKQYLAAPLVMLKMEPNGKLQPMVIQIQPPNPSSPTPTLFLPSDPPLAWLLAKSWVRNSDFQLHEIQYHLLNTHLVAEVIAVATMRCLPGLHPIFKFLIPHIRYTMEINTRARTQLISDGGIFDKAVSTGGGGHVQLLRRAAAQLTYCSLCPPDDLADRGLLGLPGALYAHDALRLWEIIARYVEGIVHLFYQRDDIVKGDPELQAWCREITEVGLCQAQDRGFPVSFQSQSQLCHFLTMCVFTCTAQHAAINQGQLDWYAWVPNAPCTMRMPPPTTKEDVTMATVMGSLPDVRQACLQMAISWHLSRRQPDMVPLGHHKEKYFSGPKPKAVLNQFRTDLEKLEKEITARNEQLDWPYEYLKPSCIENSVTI
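Hydroperoxide product was detected by ferrous iron/xylenol orange as the 573 to 405 nm absorbance ratio. Arachidonic acid at 40 uM (final) was turned over for 30 min at room temperature by 150 nM human 12hLO, pH 7.0 Hepes buffer, after 15 min compound preincubation.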
DT40 TDP1 no CPT = qHTS for Inhibitors of human tyrosyl-DNA phosphodiesterase 1 (TDP1): qHTS in cells in absence of CPT | AID 686978, 2013 | DT40 Tdp1-/- hTDP1 cells, no CPT, ATP luminescence, 48 h | Potency, µM (top dose mostly 46.2 µM), for inactives: at the highest dose activity change, negative = growth inhibition, actives largely listed as inhibitors | 420,000 compounds, 15% hits; further: potency means the concentration at half of the fitted maximal effect; nearly all actives have a fitted effect of over 55% in size
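Chicken DT40 Tdp1-/- cells complemented with human TDP1, screened without camptothecin (DMSO vehicle only), 400 cells/well. Compounds pin-transferred, cells incubated at 37 °C for at least 48 hr. Growth read as ATP-dependent luminescence (CellTiter-Glo, 30 min at RT).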
HT1080 IDH1KD tx = kills HT-1080 cells with IDH1 knockdown; 360,000 compounds, 2% hits; AID 686971; Potency, µM (titrated, usually from 46.1 µM), without a hit: at the top dose activity, negative = toxicity, actives largely listed as cytotoxic; HT-1080 IDH1 knockdown viability, ATP luminescence, 48 h;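 further: potency means the concentration at half of the fitted maximal effect; 0% = DMSO wells and -100% = cell-free medium wells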
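Knockdown cells (IDH1KD HT-1080) received compounds 2 h after plating at 750 cells/well and were kept 48 h at 37 °C in 5% FBS RPMI. A CellTiter-Glo luminescence read gave % activity for curve fitting.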
HT1080-NT tox = kills 2HG-producing HT-1080-NT fibrosarcoma cells. HT-1080-NT fibrosarcoma viability, CellTiter-Glo ATP luminescence, 48 h. Potency, µM (top dose mostly 46.1 µM), without a hit: at the top dose activity, negative = less viability, usual class: cytotoxic. 360,000 compounds, 1.6% hits;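 further: NT is the 2HG producing partner of a matched IDH1 knockdown line; potency means the concentration at half of the fitted maximal effect; 0% = DMSO-treated cells and -100% = media-only wells without cells; nearly all actives have a fitted effect of over 55% in size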
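Luminescent CellTiter-Glo readout after 48 hours of compound exposure at 37 degrees C defined viability of HT-1080-NT cells. Activity was normalized to DMSO wells and cell-free media wells; concentration-response curves were fitted and assigned curve classes.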
The depositor's hits bear a star; i = inactive; ? = inconclusive; nt = no result shown; [ ] = remark or other dose. This excerpt belongs to a sample that is enriched for hits. Unless noted, the call rests on the fitted dose curve; in most records, active means well fitted curve in the direction sought with a large enough effect; inconclusive means small, poorly fitted or top-dose-only effect, or another doubt; inactive means no such curve, though single readings can be large; an effect the other way counts as inactive or inconclusive. Unless noted, on the % scale 0 is the no-effect control and ±100 the full control effect.

SMILES	IL-1B inflam inh	DT40 TDP1 CPT	ALOX12 inh	DT40 TDP1 no CPT	HT1080 IDH1KD tx	HT1080-NT tox
CC(C)Oc1ccccc1-c1cc(C(=O)N/N=C/c2cccnc2)c2ccccc2n1	i	?	i	?	-28%	-11%
CC(=O)Nc1ccc(NC(=O)c2cccc3c2-c2ccccc2C3=O)cc1	6	21µM*	-17%	18µM*	-4%	-1%
CC1COCCN1C(=O)C1CCN(c2nc3ccccc3o2)CC1 (stereo unspecified)	nt	nt	33%	nt	nt	nt
CCOC(=O)c1c(NC(=O)CSc2nnnn2C)sc(C)c1-c1ccc(C)cc1	?	?	18%	16µM*	8.9µM*	?
Cc1c(C(=O)NCc2ccccc2Cl)sc2nc(-c3ccc(F)cc3)cn12	nt	?	0%	16µM*	nt	nt
O=C(CSc1nc(-c2ccc(F)cc2)[nH]c1-c1ccc(F)cc1)Nc1ccc2c(c1)OCCO2	nt	10µM*	2%	10µM*	nt	nt
C[C@@]12CCC=C[C@H]1[C@H](c1ccc3ccccc3c1/C=C/c1ccccc1)N(Cc1ccccc1)C2=O	38	2.1µM*	14%	?	-1%	-2%
CCCCCC1CCC(c2ccc(C(N)=O)cc2)CC1 (stereo unspecified)	30	6%	4%	-6%	?	23%
O=C(CSc1ccccc1)Nc1nnc(COc2ccc(Cl)cc2)s1	-26	8.2µM*	?	26µM*	-10%	-1%
Cc1cc(C)n(-c2ccc(NC(=O)C3CCCCN3C(=O)c3cc(C)oc3C)cc2)n1 (stereo unspecified)	-7	15µM*	-13%	?	0%	-8%
CS(=O)(=O)N1CCCCCCNC(=O)[C@@H]2CCC[C@@H]21	nt	nt	25%	nt	nt	nt
CCCCNC(=O)CCc1c(C)nc2c(c(C)nn2-c2ccccc2)c1C	-10	18µM*	0%	18µM*	-1%	2%
O=C(Nc1ccc2nc(-c3cccs3)[nH]c2c1)c1cccs1	-16	?	-3%	23µM*	?	?
CCc1ccc(C2Sc3ccccc3NC3=C2C(=O)c2ccccc23)cc1 (stereo unspecified)	nt	16µM*	?	?	nt	nt
COc1ccc(S(=O)(=O)Cc2nnnn2-c2cccc(C(F)(F)F)c2)cc1	nt	nt	19%	nt	nt	nt
Cc1cccc(N2CCN(C(=O)c3ccc4c(c3)OCCO4)CC2C)c1 (stereo unspecified)	15	30%	68%	-2%	13%	15%
Cc1nc2sc(-c3ccccc3)cc2c(=O)n1-n1cccc1	-63*	?	-4%	?	7%	1%
O=C(CC1Sc2ccc(C(F)(F)F)cc2NC1=O)NOC1CCCCO1 (stereo unspecified)	nt	nt	3%	nt	nt	nt
CC1=C(C(=O)NCc2cccc(Br)c2)C2(CCCCC2)OC1=O	nt	15µM*	-15%	23µM*	nt	nt
O=C1NC2(CCN(CC3CCCCC3)CC2)COc2ccccc21	nt	nt	63µM*	nt	nt	nt
CCOC(=O)CSc1n[nH]c(=S)s1	19	-7%	?	0%	-3%	1%
COc1cc(NC(=S)NCCC(c2ccccc2)c2ccccc2)c(OC)cc1Cl	0	9.2µM*	40µM*	18µM*	0%	-7%
COc1cc2cc(CN(Cc3cccs3)C(=S)Nc3ccccc3)c(=O)[nH]c2cc1OC	13	?	-6%	21µM*	4%	0%
O=C1CSC(=S)N1N=Cc1c(F)cccc1Cl	0	-27%	?	?	19%	1%
Cc1ccc(C(O)c2ncc(-c3ccc(F)cc3)[nH]2)cc1F (stereo unspecified)	8	?	-8%	?	-9%	-4%
O=C(Nc1ccc(CCO)cc1)c1cc2ccccc2oc1=O	nt	nt	-11%	nt	nt	nt
CC(C)C(=O)N1Cc2ccccc2CC2(CCCN(Cc3ccccn3)C2)C1 (stereo unspecified)	nt	nt	1%[6.33 µM]	nt	nt	nt
O=C(COc1ccc2c(c1)CCC2)NCc1ccccc1CN1CCCCC1	nt	nt	-18%	nt	nt	nt
